Whole data set: some 33,000 sequences, median “E-score (-0.5 to 0.5)” near -8e-05, cut for the highest 2% near 0.23. The full list was thinned out, with the highest values kept by preference.
Target: T1, Nrg2 (UniProt P38082)
T1 sequence: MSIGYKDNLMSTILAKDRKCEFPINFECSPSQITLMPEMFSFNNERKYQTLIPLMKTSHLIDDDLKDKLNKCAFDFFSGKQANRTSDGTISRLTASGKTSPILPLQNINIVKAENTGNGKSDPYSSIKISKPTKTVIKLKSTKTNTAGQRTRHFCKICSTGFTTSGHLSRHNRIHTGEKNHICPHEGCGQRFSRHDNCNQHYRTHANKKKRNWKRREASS
Experiment: PBM E-score (8-mer binding enrichment) (E-score (-0.5 to 0.5)); higher = stronger / more preferred TF binding
Settings: protein concentration: 100 nM; construct: GST-full length
In short: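 Detection of bound protein used fluorescent anti-GST, with scans normalised by masliner. The proteins were GST-tagged yeast transcription factors applied at about 100-200 nM to universal all-10-mer Agilent arrays made double-stranded by primer extension. Each ungapped eight-base word, pooled with its reverse complement, was scored with an E-score from the Universal PBM Analysis Suite.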

Sequence | PBM E-score
ATTTACTC | 0.271
AAACAATG | 0.0814
GAATAACA | 0.265
TGGGCCCA | 0.306
AAAGGGCG | 0.0812
GCGCAGAA | 0.248
GCCGACAC | -0.0613
AACTGACT | -0.167
CCGGCGAA | 0.0927
CCGGAACA | -0.0209
CACAAGAA | 0.245
AAGACCCA | -0.181
CAGTTGCC | -0.092
ATATAGTA | 0.155
ACTAATCT | 0.00502
GCTTGCTA | -0.0547
GGGACCTA | 0.245
TGCCAACA | 0.0266
GGTCTCGA | 0.0782
ATTGATTC | 0.244
AATAAATA | 0.246
ATTGGCCA | 0.171
AGTCAGTC | -0.127
AATGCAAG | 0.0402
CTAGATGA | -0.0603

Sequence | PBM E-score
ATTGGTCA | 0.0477
CTCATTAA | 0.173
ATGAATGG | 0.339
AATAAGAT | 0.0228
GTCACGTA | -0.249
AAAGTTGT | 0.297
ATAATCGC | -0.0299
CATTGGTA | 0.0651
CCGCCAAC | -0.126
GCGCGCCC | 0.0648
ACCCTTGG | 0.198
GGTCGCGA | 0.242
ATCATTTC | 0.242
AAGGGCCT | 0.0464
GTAAATAC | -0.0746
CAGAGCTG | -0.0821
ACTTGAGC | -0.295
TCAGATGA | 0.148
CAAATGCG | 0.268
CCCGAGGC | -0.176
AATTCAAC | 0.256
AAGGGTCA | 0.149
ATCAACCA | 0.0788
AAGACGTG | -0.0832
AAATTATG | 0.106

Sequence | PBM E-score
AATATAAA | 0.233
CTTGCGAC | -0.142
GTCTACTA | 0.0788
GCCACAAA | 0.0838
AAAAATTG | -0.095
AATCCCTG | 0.278
TGATAGAA | -0.0926
CTGGCGCA | -0.117
CACCATGA | -0.00138
GATCTCGC | 0.144
AACCCCAT | 0.07
ATTTCGCA | 0.274
AACCCTTG | 0.194
CTAACTAA | -0.0143
AAAACTTA | 0.0488
AAGAAGCC | 0.162
CAGGGATA | 0.286
ATTGTCGC | 0.136
GCGAACAA | 0.322
ACGGAAAT | 0.244
GGATTCGA | -0.0125
ACGACTAT | 0.0778
CTACAAAG | 0.116
ATATAAAC | 0.255
ATTAAAAT | 0.174

Sequence | PBM E-score
CAAACCAC | -0.00637
ACAGGGGC | 0.0717
AGCAAGGC | -0.0107
AATCGAAG | 0.264
AAACTATT | -0.0651
AGAAAGTC | 0.037
AAATACAA | 0.0802
CCTGATAC | 0.229
GCCCCCAA | -0.331
AAATTCCA | 0.254
ATTATGCA | -0.00258
CTATATAA | 0.0499
CAGGGTAA | 0.215
TCCCTGCA | 0.25
ACCGCGCC | 0.00956
AGATTCCG | 0.101
AAGCTACT | 0.0546
TACCTGAA | 0.0117
CATCAGCG | -0.213
GATACATA | 0.246
AATGCGAG | 0.107
AAATTGTA | 0.0349
GGGCGCCA | 0.191
AGTCCCTA | 0.0553
ACGCAGCT | 0.0108

Sequence | PBM E-score
GATAAATC | 0.023
TCGTTGAA | -0.0977
TATACTGA | 0.261
ACAAGAAT | 0.0779
CCACCACG | 0.00854
ATCCCTGC | 0.157
TCGCGCGA | 0.138
ATTTATTA | 0.273
TCAGAGCA | -0.0393
TGAATCAA | 0.232
TCACTGCA | 0.167
AGTCCCTG | 0.294
GACCGGAC | -0.168
CACGGATG | -0.149
ATATATTA | 0.245
CCATGAGC | -0.047
ACGAATAG | 0.0297
CTCTGCAG | -0.0279
ATCATAGA | 0.238
GCATTGCC | -0.0164
AATTAAAA | 0.126
AGTGCTGA | -0.0594
CTAAATGA | 0.0289
GGACGCCA | -0.149
AGGGAATG | 0.032

Sequence | PBM E-score
AATGCACC | 0.0152
TACCACAA | 0.0795
ATTAAAAG | 0.103
CACATAAG | 0.0356
AGACAGCT | 0.12
AGGTAGAT | -0.104
CAGCAACG | 0.251
GCCCAAGC | 0.106
GACAGGGA | 0.252
ATTTGTTC | 0.272
ATATGATG | 0.0173
AAACCCAC | 0.218
ATTCATAC | 0.238
AATGGCAG | 0.0917
GTGAGCAA | -0.0485
AAAATCTT | -0.0461
AGCGTTAT | -0.0753
AGTAAGGA | -0.00565
ATCCAGGC | 0.0212
CACGCCTA | -0.227
ATAATCAG | 0.0745
AGCTAGCA | -0.191
CCGAACGC | 0.0363
CCTCGAGA | 0.156
CGTTCACC | -0.11

Sequence | PBM E-score
CATCAGGC | -0.00739
AACCTCAG | 0.072
TCGAACGA | 0.0281
CAAGGGAC | 0.261
CGGACCTA | 0.0604
CAGATGAA | 0.026
ATGTCCGG | 0.0983
AGGCGCCC | -0.0716
GCGACCAC | -0.0633
ATCCTCAG | 0.1
CCCCTGAG | 0.176
CAAATATC | 0.256
AGAAACAC | 0.0617
GAAATGAC | 0.249
AACAAATT | 0.251
GAAGGACA | -0.00553
ATATCGCA | -0.0927
CCCTGACG | 0.138
AACCTCCT | -0.264
ACAGAGCA | 0.0833
AAGCGCAA | 0.147
AGCATCGC | -0.0887
ATAGTCGA | 0.264
AGAACAAA | 0.208
AACTCGGA | 0.13

Sequence | PBM E-score
ACTCCCGG | -0.0764
TCAAATGA | -0.0989
ATGTGCAC | 0.0387
ATTCGACC | -0.0786
GGCGCCTA | -0.0964
CGGCTATA | -0.0676
ATTATGAC | -0.0447
ATTTTCTC | 0.106
ACCCTGTC | 0.201
CTTATTAA | 0.196
CCTCTCTA | -0.294
GATTTCGA | 0.00717
ATGCATCG | 0.0353
ACGAACGA | 0.0396
GCCTGAAA | 0.115
AATTTATC | 0.312
AGTATAAT | 0.257
CGCTGGCA | 0.0236
ATTAATGC | 0.0582
ACAAGATA | 0.103
CACGTAGG | -0.156
AAGCAACG | 0.161
AAATAATA | 0.203
AAAAGCGT | -0.0481
AATGAAGG | 0.0439

Sequence | PBM E-score
AACGGTCT | -0.127
AAGGCCTC | -0.0691
CGCGGTTC | 0.0879
CGCGAACA | 0.264
CGCATATC | 0.293
GATTAAAA | 0.157
CTAAAAGA | -0.198
ACGCGCGC | 0.279
CAGCTGGA | 0.123
GTTATAAA | 0.0259
ATGGTTCG | 0.109
CCCCTGCG | -0.0622
CCCGAAAA | 0.129
CGTCACAG | 0.282
CTCGGAAA | -0.0457
GCCCTGAA | 0.22
GTAAATCA | 0.24
AAATTGCA | 0.232
AAATCACT | 0.124
CAGGGTCG | 0.264
CATAGCTC | -0.112
AACCCTTC | 0.168
CTAAATCA | 0.0351
CATGGCCA | -0.042
ACCATCTC | 0.0848

Sequence | PBM E-score
CGCATTCA | 0.0356
GTCCCAGA | -0.19
CTAGTCGA | -0.0659
CCCTGAAA | 0.305
AGTCCCTC | -0.0587
CTGTAGGA | 0.0349
GCACCCTA | 0.105
ATTTCCAA | -0.0757
CCCTGGAG | 0.05
GGCTTCCA | -0.186
CGAAGCGC | -0.0339
AGGAACGG | 0.0417
GATAGAGA | -0.0171
AGGGGATC | 0.0237
ACCAACAG | -0.00807
GCAGGGAC | 0.28
ATCATAAG | -0.085
CCCAGTCG | -0.143
AAAACCTA | 0.0556
ACGCGATC | 0.146
ACGGTCCA | -0.162
ATACTGTC | 0.256
TACACCTA | 0.0327
CAGGGTAC | 0.235
ATTACAGG | 0.312

Sequence | PBM E-score
AATCTCGG | 0.0273
AAATCCAT | 0.266
CATGCTAG | -0.00401
AATCGAGG | 0.248
ACCAGAAC | 0.238
CCTGTATC | 0.233
GAGTAATA | 0.232
AACGGCAT | 0.23
AGTGAAAG | -0.0491
CGCACAAG | 0.0299
CGCTTTTA | -0.0218
CGAGTTAA | 0.264
AACCTTAA | 0.293
ACAGTTTA | -0.0808
AAGTGATT | 0.0989
CACAGACA | 0.118
ATTGTTTG | 0.18
ATAATTAC | 0.176
ACTTGTCA | 0.0495
TGTTATAA | 0.163
AAGCCACA | -0.101
AGCAAATC | 0.147
AGCGCGGC | 0.0579
AAATATAA | 0.161
CGGAACCA | 0.294

Sequence | PBM E-score
ACCTTAGG | -0.191
CGCCCGAG | 0.117
GAATTATA | 0.0673
ATTAGTTC | 0.158
CTCTTGAA | -0.0353
ATAGTAGA | 0.102
CGGGGCCC | 0.221
ATTAATTG | 0.142
AACCTGTG | 0.0227
ATACCAAT | 0.0716
AAATCTTG | 0.0495
ATACAATC | -0.0431
ATACTGAC | 0.146
TGGATAAA | 0.0491
TCCAGACA | -0.0642
CCAGGGTC | 0.392
GAAGGCAC | 0.0779
AATCGATA | 0.158
ATACAACG | 0.0553
AATCGCAT | 0.245
ATCGTGCA | 0.0864
AAAATGGG | -0.0403
AAGGGTAC | 0.165
ACCGACAC | -0.0406
TAACTGCA | 0.157

Sequence | PBM E-score
CCTCTAGC | -0.0815
ACCAAGGA | -0.0125
ATATGGCA | 0.00508
AGGAACAC | 0.131
AGCGCACA | 0.137
CTCATTTC | -0.0953
TATATGGA | 0.0065
GAATATGA | -0.0524
AGCTCTGG | -0.136
ATTCGTCC | 0.27
TATTTCCA | 0.0167
CGGGTGAA | 0.16
ACTCCTCA | -0.24
CATTGAGC | -0.0461
CGGCGCCA | 0.0132
GCTCATTA | -0.058
ATTATTCA | 0.23
ACGAGTAT | 0.0482
TGCGCTAA | 0.0259
CACCTGTC | 0.0208
ATCTCGCA | 0.0354
AATCGATT | 0.247
ATGGTGGA | -0.0629
CAGGGTCC | 0.446
ATGGCCTA | 0.00552

Sequence | PBM E-score
CAGTCACA | -0.0678
ATAGTCGG | -0.122
ACAGCTCC | -0.0601
AAACTAGA | -0.0323
AGCGTCGA | 0.244
CCAGATAC | -0.0175
AATATTAG | 0.256
ATCTCTCC | 0.0215
ATACTGTG | -0.0451
AGTCATAT | 0.0126
GTATGCAA | 0.0781
AGCCTGGA | -0.0491
CGGTCCAA | -0.224
CAAAGAAA | 0.0775
AGCCGCCC | -0.0653
ATAGATCG | 0.0393
CATATTAG | 0.124
CTTAGGAA | -0.0218
CCTGATAG | -0.153
GCCCTGGA | 0.247
ATGAAGTG | 0.235
AGATACAG | 0.136
GACCCTCC | 0.16

From the supplement of paper PMC3334620
